# Structures can show the parent of a compound that is named as a salt. ± gives the standard deviation of the averaged measurements.
# Tests used:
# Molm13 = assay: cell viability relative to DMSO control (bortezomib = 0%); higher = less growth inhibition; settings: 10 nM; 72 h
# Method in brief: (§1)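 Acute myeloid leukemia cells were plated at 1000 cells per well in 50 µL onto a 679-compound library of approved and investigational agents in 384-well plates and exposed to a single 10 nM dose for 72 h, in duplicate. Cell viability was measured by CellTiter-Glo luminescence on an EnVision reader. Readings were scaled to percentages by per-plate linear regression, with DMSO-treated cells set at 100% and positive-control-treated cells at 0%.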
# Mv4-11 = assay: as above; settings: 10 nM; 72 h
# Method in brief: as §1
Compound,cell viability (Molm13),cell viability (Mv4-11)
N#CC(c1ccnc(NCCc2cccnc2)n1)c1nc2ccccc2s1 (configuration not stated),105 ± 26%,109 ± 28%
COc1cc2ncnc(Nc3ccc(Cl)cc3F)c2cc1OC,108 ± 8.2%,102 ± 6.2%
"C=CC(=O)Nc1cccc(Nc2nc(Nc3ccc(N4CCN(C(C)=O)CC4)cc3OC)ncc2C(F)(F)F)c1 [Rociletinib (CO-1686, AVL-301)]",108 ± 10%,110 ± 1.6%
CO[C@@H]1[C@H](N(C)C(=O)c2ccccc2)C[C@H]2O[C@]1(C)n1c3ccccc3c3c4c(c5c6ccccc6n2c5c31)C(=O)NC4,76.2 ± 3%,87.82 ± 0.66%
CO[C@@H]1[C@H](N(C)C(=O)c2ccccc2)C[C@H]2O[C@]1(C)n1c3ccccc3c3c4c(c5c6ccccc6n2c5c31)C(=O)NC4 [PKC-412(Midostaurin)],95.04 ± 0.94%,89 ± 22%
Oc1cccc(-c2nc(N3CCOCC3)c3sccc3n2)c1 [PI3-Kinase ? Inhibitor 2],108.6 ± 0.5%,120 ± 22%
CO[C@@H](C(=O)N1Cc2[nH]nc(NC(=O)c3ccc(N4CCN(C)CC4)cc3)c2C1)c1ccccc1,95.2 ± 34%,100 ± 3.8%
Oc1ccc(Nc2nc(-c3ccc(Cl)cc3)cs2)cc1 [Sphingosine Kinase Inhibitor 2],101 ± 17%,108 ± 7.4%
COc1cc(N2CCC(N3CCN(C)CC3)CC2)ccc1Nc1ncnc(Nc2ccccc2S(=O)(=O)C(C)C)n1,96.5 ± 3.9%,98.6 ± 15%
C=CC(=O)Nc1cc(Nc2nccc(-c3c[nH]c4ccccc34)n2)c(OC)cc1N(C)CCN(C)C,104 ± 7.9%,121 ± 6.1%
CNCCNS(=O)(=O)c1cccc2cnccc12 [H-8 (hydrochloride)],106 ± 12%,108 ± 7.2%
